Sampled rows, rich in hits. Any-hit rate of the full collection: about 8.3%.
Lassa entry inh – blocks Lassa virus binding to or entry into cells; 1.2% of 300,000 active; Potency, µM (highest dose often 37.9 µM), inactives show at the highest dose activity change, negative = inhibition, most hits filed as inhibitors; Lassa virus pseudotype entry inhibition, cell reporter; calls by dose curve; tested in HEK293 cells; further: potency means the concentration at half of the fitted maximal effect; nearly all actives have a fitted effect of over 50% in size
FMDV inh – antivirals against foot and mouth disease virus | Potency, µM (titrated, usually from 57.9 µM), without a hit: top-dose activity change, negative = inhibition, actives largely listed as inhibitors | AID 1159524 | 1.2% of 410,000 active | FMDV antiviral cell-based qHTS; calls by dose curve; tested in HEK293T cells; further: read-out not given here; potency means the concentration at half of the fitted maximal effect; nearly all actives have a fitted effect of over 45% in size
Marburg entry inh – inhibitors of Marburg virus binding or cell entry | Potency, µM (top dose mostly 37.8 µM), for inactives: top-dose activity change, negative = inhibition, usual class: inhibitors | AID 540276 | Marburg virus pseudotyped entry inhibition, cell reporter | 1.8% of 300,000 active; calls by dose curve; tested in HEK293 cells; further: potency means the concentration at half of the fitted maximal effect
FBPA Giardia inh – Giardia lamblia aldolase inhibition | A8B2U2 | purified Giardia FBPA | Potency, µM (series often up to 59.6 µM), inactives show top-dose activity, negative = inhibition, usual class: inhibitors | 0.71% of 290,000 active | AID 2451; further: potency means the concentration at half of the fitted maximal effect; nearly all actives have a fitted effect of over 55% in size
Target sequence (A8B2U2 whole entry, looked up): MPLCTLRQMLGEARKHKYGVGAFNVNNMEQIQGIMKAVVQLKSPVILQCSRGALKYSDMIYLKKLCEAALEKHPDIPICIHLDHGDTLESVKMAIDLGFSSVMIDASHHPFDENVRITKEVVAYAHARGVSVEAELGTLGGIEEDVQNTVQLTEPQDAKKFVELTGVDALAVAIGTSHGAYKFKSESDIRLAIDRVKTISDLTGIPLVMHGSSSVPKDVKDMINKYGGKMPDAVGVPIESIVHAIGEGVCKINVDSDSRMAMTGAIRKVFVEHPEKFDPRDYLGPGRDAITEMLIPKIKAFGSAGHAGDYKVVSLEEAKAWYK
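40 nM FBPA preincubated 10 min at RT with compound (up to 57.5 uM final), then substrate plus GAPDH/TPI/NAD/arsenate coupling and diaphorase/resazurin added. Fluorescence read after 20 min at RT, 525/598 nm.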
HCMV antiviral – human cytomegalovirus inhibition; HFF cells, HCMV-luciferase reporter, 72 h; stronger effect = lower value; activity change, negative = inhibition, % at 57.5 µM; 4.5% of 410,000 active; AID 1259415; in the data active means activity change below about -60%; inconclusive means no clear call, values can overlap the other calls; inactive means above about -39%
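After 16 h attachment at 37C, HFF cells received test compound and HCMV-luciferase (1 PFU/cell); reporter luminescence read 72 h later, data normalized against buffer-only and known inhibitor Salinomycin.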
HCV inh – inhibitors of hepatitis C virus infection; Huh7.5.1 HCVcc-Cre infection, luciferase reporter, 44 h; Potency, µM (top dose mostly 41.8 µM), for the others: top-dose activity change, negative = inhibition, most hits filed as inhibitors; 3.4% of 340,000 active; AID 651820; further: potency means the concentration at half of the fitted maximal effect
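Cells (1,000/well) were plated 4 h before compound, then infected with HCVcc-Cre virus (~0.5 moi). After 44 h further culture, infection was read as luciferase luminescence following a 15 min substrate incubation at room temperature.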
Starred values were filed as active, the others as inactive; ? = inconclusive; . = no result given; [ ] = remark or other dose. Unless noted, the call rests on the fitted dose curve; in most records, active means well fitted curve in the direction sought with a large enough effect; inconclusive means small, poorly fitted or top-dose-only effect, or another doubt; inactive means no such curve, though single readings can be large; an effect the other way counts as inactive or inconclusive. On the % scale 0 is the no-effect control and ±100 the full control effect.

SMILES | Lassa entry inh | FMDV inh | Marburg entry inh | FBPA Giardia inh | HCMV antiviral | HCV inh
Cc1cc(C)n2nc(C(=O)OCC(=O)NNC(=O)c3ccccc3)nc2n1 | . | -12% | . | . | -61* | 0%
O=S(=O)(NCCC(c1ccc(F)cc1)c1ccco1)c1ccccc1 (centres undefined) | -18% | 4.5µM* | -9% | -3% | ? | ?
O=C(CSc1nc(=O)n(Cc2ccncc2)c2c1CCC2)Nc1cccc(F)c1 | 2%[46.1 µM] | ? | . | . | -5 | .
Clc1ccc(CNc2ccc(N3CCN(Cc4ccccc4)CC3)cc2)cc1 | ? | ? | ? | -1% | -36 | 10µM*
COc1ccccc1Oc1ccc(N/C=C/C(=O)c2ccc(C)o2)cc1 | -23%[46.1 µM] | 0% | ? | -2% | ? | 22µM*
O=C(Cc1ccc(Cl)cc1)Nc1cccc(S(=O)(=O)N2CCCCC2)c1 | . | 11% | . | . | -8 | ?
CN(C)S(=O)(=O)N1CCC(Oc2cccc(C(=O)N3CCCCCCC3)c2)CC1 | 11µM* | ? | -1% | -18% | . | ?
C[C@]12CC[C@@H]3c4ccc(O)cc4CC[C@H]3[C@@H]1CC[C@@H]2OC(=O)CCC(=O)O | 3% | -14% | -16% | 12% | -100* | 5%[8.37 µM]
O=C(COc1ccc(C(=O)O)cc1)Nc1cccc(C(F)(F)F)c1 | -4%[46.1 µM] | 0% | -17%[46.1 µM] | 13% | -22 | 3%
NS(=O)(=O)c1cc(C(=O)OCC(=O)Nc2ccccc2[N+](=O)[O-])ccc1Cl | -11% | -9% | -4% | 1% | 11 | -5%
CCc1ccc(NC(=O)c2sc3nc(C)c(Cl)c(C)c3c2NC(=O)c2ccccc2)cc1 | 2%[46.1 µM] | -2% | 10%[46.1 µM] | . | 7 | .
CCCC(=O)N1CCCC(c2cc(C(=O)Nc3ccccc3)no2)C1 (centres undefined) | . | 20µM* | . | . | ? | .
c1ccc(CCN2CCC(N3CCN(c4ccccc4)CC3)CC2)cc1 | -24% | -24% | -4% | -4% | 7 | -20%
CC(C)(C)n1nnnc1CN(Cc1ccco1)Cc1cc2cc3c(cc2[nH]c1=O)OCO3 | -13% | 0% | -3% | 2% | -65* | -6%
Cc1ccccc1NC(=O)NCC1CCN(c2ccc(S(=O)(=O)N3CCOCC3)cc2)CC1 | -16% | ? | -6% | -2% | 2 | 35µM*
O=C(N/N=C/c1ccncc1)c1ccccc1 | 22% | 5% | 6% | 1% | ? | 3%
CC(=O)c1cccc(Oc2cc(NN3CCCCC3)c([N+](=O)[O-])cc2[N+](=O)[O-])c1 | . | -4% | . | -5% | -37 | 8.9µM*
CN(C(=O)C=Cc1ccco1)c1ccccc1 | 10%[46.1 µM] | 3% | 24% | . | 18 | 2%
CCOC(=O)c1ccc(N2C(=O)c3n[nH]c(-c4ccco4)c3C2c2ccc([N+](=O)[O-])cc2)cc1 (centres undefined) | 23µM* | ? | ? | 2% | -12 | 14µM*
CCN1CCN(c2ncnc3scc(-c4ccc(C)c(C)c4)c23)CC1 | -14% | -13% | ? | -2% | -67* | ?
CS(=O)(=O)N1CCc2cc(-c3csc(NCC4CCCO4)n3)ccc21 (centres undefined) | -1% | . | -3% | -6% | 53 | -29%
CC(=O)Nc1ccc(-c2cc(NC(C)=O)n(-c3ccccc3)n2)cc1 | -11% | -1% | -15%[46.1 µM] | 2% | -16 | 5%
COc1ccc(N2CCN(S(=O)(=O)CCNC(=O)c3c(F)cccc3Cl)CC2)cc1 | 0%[46.1 µM] | -6% | . | . | 10 | .
Cc1ccc(C(=O)NC2CCCCCCC2)c(Cl)c1 | . | -46% | . | 3% | -79* | 15%
COc1ccc(CNC(=O)C2CCN(c3nnc(-n4c(C)ccc4C)s3)CC2)c(OC)c1 | -26%[46.1 µM] | -20% | -15%[46.1 µM] | . | 27 | .

Assay outcomes as filed in PubChem BioAssay.
